KKLEB cytotox – reduces viability of KKLEB cystic fibrosis airway cells; 360,000 compounds, 0.36% hits; activity change (cytotoxicity), % at 5 µM; KKLEB CF airway cells viability, ATPlite luminescence, overnight; hits give low values; cells stimulated with P. aeruginosa culture filtrate;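 active = corrected activity change at or below -50% at 5 µM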
TWEAK-Fn14 inh – inhibitors of TWEAK-Fn14 interaction signaling. 360,000 compounds, 2% hits. inhibition, % at 10 µM. TWEAK-stimulated Fn14 reporter cells, luciferase luminescence, 8 h. AID 1159606; in the data active = inhibition above about 50%
CF NFkB block – cystic fibrosis NF-kB activation inhibition; inhibition, % at 5 µM; 360,000 compounds, 0.86% hits; KKLEB NF-kB-GFP reporter, PAF-induced, GFP fluorescence overnight;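 active = at least 50% inhibition at 5 µM, scaled per plate between neutral and stimulator controls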;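 also: PAF is a Pseudomonas aeruginosa culture filtrate used as stimulus; plate controls were PAF-stimulated DMSO wells for no effect and unstimulated DMSO wells for full effect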
Peg3 prom inh – Peg3 promoter activity inhibition. HeLa PEG-Prom luciferase reporter, luminescence, overnight. AID 588405. inhibition, % at 20 µM. 360,000 compounds, 1.7% hits;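 active = inhibition of at least 50% at 20 µM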
HIF-2a block – HIF-2a inhibition | 360,000 compounds, 0.72% hits | 786-0 RCC cells HIF-2a reporter, luciferase luminescence, overnight | inhibition, % at 18.8 µM | AID 624352;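 active = inhibition of the luminescence signal of 40% or more relative to plate controls, in a single-dose primary screen at 18.75 µM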
TROY NFkB inh – inhibitors of TROY-dependent NF-kB signaling; Q293 LMP1-TROYcd NF-kB luciferase reporter, 4 h; 360,000 compounds, 0.98% hits; inhibition, % at 10 µM;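 active = compounds whose plate-normalised and pattern-corrected inhibition of the luciferase reporter signal at the single screening dose is 50% or more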
Starred values were filed as active, the others as inactive. Only some compounds are listed: those with a hit (about 4% of all), similar ones and a draw of the others.

Results for O=C(NCCc1cccc(Cl)c1)c1ccc(OC2CCN(Cc3ccccn3)CC2)cc1 ?
KKLEB cytotox: -8; TWEAK-Fn14 inh: 82*; CF NFkB block: 16; Peg3 prom inh: -17; HIF-2a block: 13; TROY NFkB inh: 73*

How did Cc1ccccc1Oc1nc2c(C)cccn2c(=O)c1/C=C(\C#N)C(=O)Nc1c(C)n(C)n(-c2ccccc2)c1=O do in these assays?
KKLEB cytotox: -19; TWEAK-Fn14 inh: 52*; CF NFkB block: 36; Peg3 prom inh: 15; HIF-2a block: 37; TROY NFkB inh: 44

What do the screens show for `S=C(NCc1ccccc1)N1CCN(C(=S)NCc2ccccc2)CC1`?
KKLEB cytotox: 1; TWEAK-Fn14 inh: -25; CF NFkB block: 5; Peg3 prom inh: 14; HIF-2a block: 9; TROY NFkB inh: 4

Results for O=C(Nc1ccc(N2CCCC2)c(Cl)c1)c1ccco1 ?
KKLEB cytotox: 2; TWEAK-Fn14 inh: -18; CF NFkB block: -26; Peg3 prom inh: -147; HIF-2a block: -194; TROY NFkB inh: -53

What do the screens show for `CC1CN(c2ccc([N+](=O)[O-])c(NCCOc3ccc(Cl)cc3)c2)CC(C)N1` (configuration not stated)?
KKLEB cytotox: -18; TWEAK-Fn14 inh: -101; CF NFkB block: -11; Peg3 prom inh: 77*; HIF-2a block: -16; TROY NFkB inh: -106

What do the screens show for `CNc1ncnc2c1ncn2[C@H]1CN(Cc2cccs2)C[C@@H](CO)O1`?
KKLEB cytotox: 5; TWEAK-Fn14 inh: 21; CF NFkB block: 2; Peg3 prom inh: 0; HIF-2a block: 8; TROY NFkB inh: -14

Results for COc1ccc(S(=O)(=O)N2CCC(C(=O)NCCCc3ccccc3)CC2)cc1 ?
KKLEB cytotox: 0; TWEAK-Fn14 inh: 30; CF NFkB block: 7; Peg3 prom inh: 17; HIF-2a block: 10; TROY NFkB inh: 4

What do the screens show for `O=C1CC(Sc2nnnn2C2CCCCC2)C(=O)N1c1ccccc1` (configuration not stated)?
KKLEB cytotox: -4; TWEAK-Fn14 inh: -9; CF NFkB block: -6; Peg3 prom inh: 85*; HIF-2a block: 15; TROY NFkB inh: -12

Results for CCCCCCCCCCCCCCCCn1cc[n+](C)c1 ?
KKLEB cytotox: -94*; TWEAK-Fn14 inh: 78*; CF NFkB block: 84*; Peg3 prom inh: 108*; HIF-2a block: 82*; TROY NFkB inh: 42

How did O=C(Nc1ccccc1C(=O)Nc1nnc(C(F)(F)F)s1)c1ccccc1Cl do in these assays?
KKLEB cytotox: -61*; TWEAK-Fn14 inh: 62*; CF NFkB block: 56*; Peg3 prom inh: 48; HIF-2a block: -4; TROY NFkB inh: 66*

What do the screens show for `CCOC(=O)c1ccc(Nc2sc(C(=O)c3cccc([N+](=O)[O-])c3)c(N)c2C#N)cc1`?
KKLEB cytotox: -8; TWEAK-Fn14 inh: 8; CF NFkB block: -5; Peg3 prom inh: 52*; HIF-2a block: 4; TROY NFkB inh: -67

What do the screens show for `CC(C)(C)OC(=O)[C@H](Cc1ccccc1)NC(=O)c1nc[nH]c1C(=O)NCCCCCN`?
KKLEB cytotox: -10; TWEAK-Fn14 inh: -7; CF NFkB block: -9; Peg3 prom inh: 10; HIF-2a block: -15; TROY NFkB inh: -12

What do the screens show for `COc1ccc(-c2sc3cc4c(cc3c2C#CC2(N)CCCCC2)OCO4)cc1`?
KKLEB cytotox: -2; TWEAK-Fn14 inh: -41; CF NFkB block: 1; Peg3 prom inh: 93*; HIF-2a block: -94; TROY NFkB inh: -45

How did Cc1cc(C(=O)OCC(=O)c2ccc(Cl)c([N+](=O)[O-])c2)c2cccc(C)c2n1 do in these assays?
KKLEB cytotox: 4; TWEAK-Fn14 inh: -5; CF NFkB block: -9; Peg3 prom inh: 11; HIF-2a block: -1; TROY NFkB inh: 1

Results for CCOC(=O)C1=NNC(C(=O)c2ccc(C)cc2)C1c1ccc(OC)cc1 (configuration not stated) ?
KKLEB cytotox: -4; TWEAK-Fn14 inh: 72*; CF NFkB block: -4; Peg3 prom inh: -2; HIF-2a block: -21; TROY NFkB inh: 6

Results for COc1ccccc1CNC(=O)Cc1ccccc1 ?
KKLEB cytotox: 2; TWEAK-Fn14 inh: -8; CF NFkB block: -2; Peg3 prom inh: -99; HIF-2a block: -129; TROY NFkB inh: -35

How did CCOC(=O)Cc1csc(N/N=C/c2cccc([N+](=O)[O-])c2)n1 do in these assays?
KKLEB cytotox: 6; TWEAK-Fn14 inh: -11; CF NFkB block: -7; Peg3 prom inh: -39; HIF-2a block: -32; TROY NFkB inh: -13

What do the screens show for `CC(=O)N1CCn2c3c(c4cc(C)ccc42)CCCC31` (configuration not stated)?
KKLEB cytotox: 3; TWEAK-Fn14 inh: -15; CF NFkB block: -10; Peg3 prom inh: -43; HIF-2a block: -57; TROY NFkB inh: -39

What do the screens show for `CS(=O)(=O)c1ccc(Cl)c(NC(=O)CSc2nnc(C3CC3)n2C2CC2)c1`?
KKLEB cytotox: -12; TWEAK-Fn14 inh: 14; CF NFkB block: 0; Peg3 prom inh: 5; HIF-2a block: 13; TROY NFkB inh: 17

How did O=C(CN1C(=O)NC(Cc2ccccc2)C1=O)Nc1ccc(F)c(Cl)c1 (configuration not stated) do in these assays?
KKLEB cytotox: 7; TWEAK-Fn14 inh: 9; CF NFkB block: -27; Peg3 prom inh: 10; HIF-2a block: 7; TROY NFkB inh: -10

What do the screens show for `O=C(Nc1c(-c2ccccc2)[nH][nH]c1=O)c1ccco1`?
KKLEB cytotox: 9; TWEAK-Fn14 inh: -9; CF NFkB block: -37; Peg3 prom inh: -6; HIF-2a block: 4; TROY NFkB inh: -13

How did O=C(COc1ccc(/C=N/NC(=O)c2cc3ccccc3o2)cc1Cl)Nc1ccccc1 do in these assays?
KKLEB cytotox: -93*; TWEAK-Fn14 inh: -39; CF NFkB block: 90*; Peg3 prom inh: 108*; HIF-2a block: -75; TROY NFkB inh: 8

How did Oc1ccc(Cc2ccccc2)c2cccnc12 do in these assays?
KKLEB cytotox: 3; TWEAK-Fn14 inh: -26; CF NFkB block: 0; Peg3 prom inh: 69*; HIF-2a block: 5; TROY NFkB inh: -24

How did CCc1nc(SCC(=O)c2ccc3c(c2)OCCO3)c2ccccc2n1 do in these assays?
KKLEB cytotox: -9; TWEAK-Fn14 inh: -95; CF NFkB block: 17; Peg3 prom inh: -4; HIF-2a block: -61; TROY NFkB inh: -4

Results for COc1ccccc1Cc1c(-c2cccc(Cl)c2)nc2ccc(C)cn12 ?
KKLEB cytotox: -4; TWEAK-Fn14 inh: 4; CF NFkB block: -3; Peg3 prom inh: -145; HIF-2a block: -237; TROY NFkB inh: -29

What do the screens show for `CN1CCN(S(=O)(=O)c2ccc3c(c2)oc(=O)n3C)CC1`?
KKLEB cytotox: -8; TWEAK-Fn14 inh: -2; CF NFkB block: 2; Peg3 prom inh: 1; HIF-2a block: -7; TROY NFkB inh: 11
